Test [1] has as its target mouse Estrogen Receptor alpha (Era), Esr1 (gene 13982) (UniProt P19785). Briefly: NVS_NR_mERa: NovaScreen (NVS) Nuclear Receptor Binding Assay for mouse Estrogen Receptor alpha (Era) (AID 2283378).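 Also: hit means loss of bound radioligand signal relative to DMSO.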 In a few lines:
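Cell-free radioligand binding with extracted mouse Era protein; competitive displacement of radiolabelled ligand, read by filter-based scintillation counting 18 hours after dosing. Loss of signal versus DMSO baseline taken as binding; single screening concentration 25 uM, actives followed in concentration series.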

Test [2] has as its target Estrogen receptor (Homo sapiens) (UniProt P03372). Put plainly: OT_ERa_GFPERaERE_0480: Odyssey Thera (OT) 8-hour HeLa Transcription Induction Assay for Estrogen Receptor (AID 2283381; active = hit-call score of the fitted dose curve at least 0.9, where 1 is the maximum; inactive = score below 0.9). An outline of the steps:
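Human cervical HeLa cells were treated for 8 hours, after which ERE-driven GFP induction was measured by fluorescence microscopy; increases over DMSO baseline defined activity.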

Test [3] deals with Retinoic acid receptor RXR-alpha (Homo sapiens) (UniProt P19793). Briefly: OT_NURR1_NURR1RXRa_0480: Odyssey Thera (OT) 8-hour HEK293T Protein Complementation Assay for Nurr1/retinoid X receptor (RXR) (AID 2283385). In a few lines: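 Interaction of bait and prey reconstitutes a functional reporter, whose fluorescence was measured in HEK293T cells dosed with compound for 8 hours. Signal gain relative to DMSO defined the single endpoint.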
Sequence of Retinoic acid receptor RXR-alpha (Homo sapiens) (P19793 whole entry, looked up): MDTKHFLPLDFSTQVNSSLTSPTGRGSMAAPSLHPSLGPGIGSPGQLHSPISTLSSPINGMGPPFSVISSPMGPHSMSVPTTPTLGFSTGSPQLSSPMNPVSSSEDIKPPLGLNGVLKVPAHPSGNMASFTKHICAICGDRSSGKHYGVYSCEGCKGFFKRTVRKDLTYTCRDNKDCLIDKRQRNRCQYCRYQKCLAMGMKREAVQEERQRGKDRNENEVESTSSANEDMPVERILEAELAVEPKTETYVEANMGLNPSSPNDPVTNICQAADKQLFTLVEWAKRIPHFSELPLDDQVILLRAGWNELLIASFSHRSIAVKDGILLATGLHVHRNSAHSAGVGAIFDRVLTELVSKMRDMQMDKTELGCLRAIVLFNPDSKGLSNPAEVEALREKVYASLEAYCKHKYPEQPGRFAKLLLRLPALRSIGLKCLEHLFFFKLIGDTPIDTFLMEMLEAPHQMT

The target is the same in test [4]. Briefly: OT_NURR1_NURR1RXRa_1440: Odyssey Thera (OT) 24-hour HEK293T Protein Complementation Assay for Nurr1/retinoid X receptor (RXR) (AID 2283386). An outline of the steps: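 Steps: fragment-tagged Nurr1 and RXRα expressed in HEK293T; compounds added; after 24 h, complemented reporter quantified by fluorescence intensity; signal increase over DMSO fitted as the single endpoint.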

For test [5], the target named is Peroxisome proliferator-activated receptor gamma (Homo sapiens) (UniProt P37231). Put plainly: OT_PPARg_PPARgSRC1_0480: Odyssey Thera (OT) 8-hour Protein-Complementation Assay for Peroxisome Proliferator-activated Receptor Gamma / SRC-1 Co-activator (AID 2283387). An outline of the steps:
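Split-YFP (IFP1/IFP2) PPARg/SRC-1 reporter, HEK293T, 37 °C, 5% CO2; 8 h compound; formaldehyde fix + Draq5; high-content imaging, N/C ratio, ≥350 cells/image, positive direction vs DMSO.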

The target in test [6] is human Dopamine Transporter (DAT), SLC6A3 (gene 6531) (UniProt Q01959). Put plainly: NVS_TR_hDAT: NovaScreen (NVS) Transporter Assay for human Dopamine Transporter (DAT) (AID 2283374).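 Also: activity means loss of bound radioligand signal relative to DMSO.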 An outline of the steps: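 Extracted human SLC6A3 protein incubated 1 h with radioligand and test chemical; bound fraction separated on filters and counted. Single 25 uM duplicate screen preceded concentration-response follow-up; positive and negative controls on every plate.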
Sequence of human Dopamine Transporter (DAT), SLC6A3 (gene 6531) (Q01959 whole entry, looked up): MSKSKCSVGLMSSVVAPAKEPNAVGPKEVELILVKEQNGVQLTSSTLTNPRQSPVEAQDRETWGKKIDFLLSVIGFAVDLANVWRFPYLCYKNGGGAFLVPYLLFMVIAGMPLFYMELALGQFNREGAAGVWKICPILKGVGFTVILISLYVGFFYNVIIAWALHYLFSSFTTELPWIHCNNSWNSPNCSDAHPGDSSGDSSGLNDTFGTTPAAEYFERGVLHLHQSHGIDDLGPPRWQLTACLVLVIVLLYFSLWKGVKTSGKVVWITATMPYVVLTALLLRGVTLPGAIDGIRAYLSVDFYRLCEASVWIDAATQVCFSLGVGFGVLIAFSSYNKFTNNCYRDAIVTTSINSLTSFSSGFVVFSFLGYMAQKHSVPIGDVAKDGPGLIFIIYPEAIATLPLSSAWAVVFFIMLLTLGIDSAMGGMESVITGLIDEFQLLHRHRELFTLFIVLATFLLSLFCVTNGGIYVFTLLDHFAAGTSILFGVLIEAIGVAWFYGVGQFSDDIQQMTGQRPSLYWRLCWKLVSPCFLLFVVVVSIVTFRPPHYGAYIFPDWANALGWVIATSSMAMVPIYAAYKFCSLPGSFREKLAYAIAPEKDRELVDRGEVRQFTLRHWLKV

Test [7] concerns the target Estrogen receptor beta (Homo sapiens) (UniProt Q92731). Put plainly: OT_ER_ERbERb_1440: Odyssey Thera (OT) 24-hour HEK293T Protein-Complementation Assay for Estrogen Receptor-beta/-beta Homodimer (AID 2283380).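 Also: fluorescence gain from ER beta LBD homodimer complementation read by laser scanning cytometry; scored as signal increase over DMSO baseline for both agonists and antagonists.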 In a few lines: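 HEK293T cells stably expressing human ER-beta LBD (aa 310-547) PCA homodimer pair, dosed 24 h; formaldehyde-fixed, Draq5-stained. Readout: increase in nuclear (agonist) or nuclear plus cytoplasmic (antagonist) fluorescence intensity versus DMSO, gain-of-signal fitting.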

Test [8] can be described thus: CEETOX_H295R_11DCORT: CeeTox H295R High-throughput Steroidogenesis Assay for 11-Deoxycortisol (11DCORT) (AID 2283432; active = hit-call score of the fitted dose curve at least 0.9, where 1 is the maximum; inactive = score below 0.9;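 as to AC50: human adrenal H295R cells prestimulated with 10 µM forskolin for 48 h; 11-deoxycortisol secreted into the medium measured by LC-MS/MS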). Conditions: actives raise or lower the signal. In a few lines:
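Steroidogenesis in human H295R cells: 48 h chemical exposure after forskolin priming, 11-deoxycortisol measured by LC-MS/MS.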

Test [9] in a line: CEETOX_H295R_OHPREG: CeeTox H295R High-throughput Steroidogenesis Assay for OH-Pregnenolone (OHPREG) (AID 2283434; active = hit-call score of the fitted dose curve at least 0.9, where 1 is the maximum; inactive = score below 0.9). Particulars: actives raise or lower the signal. In a few lines:
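Readout: HPLC-MS/MS of 17alpha-hydroxypregnenolone in medium after 48 h chemical exposure of H295R cells pretreated with forskolin. Values fitted bidirectionally relative to DMSO; chemicals reducing viability to 20–70% were retested after 10-fold dilution.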

The nature of test [10]: CEETOX_H295R_OHPROG: CeeTox H295R High-throughput Steroidogenesis Assay for OH-Progesterone (OHPROG) (AID 2283435; active = hit-call score of the fitted dose curve at least 0.9, where 1 is the maximum; inactive = score below 0.9;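 as to AC50: human adrenal H295R cells primed 48 h with 10 µM forskolin; 17alpha-hydroxyprogesterone secreted into medium measured by HPLC-MS/MS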). Particulars: actives raise or lower the signal. An outline of the steps:
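Steps: seed H295R cells and adhere overnight; stimulate with 10 uM forskolin for 48 h; replace with chemical-containing medium (0.1% DMSO) for 48 h; extract medium with MTBE; quantify 17alpha-hydroxyprogesterone by reverse-phase C18 HPLC-MS/MS against a 7-point curve.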

Test [11] has as its target rat Serotonin Transporter (SERT), Slc6a4 (gene 25553) (UniProt P31652). Put plainly: NVS_TR_rSERT: NovaScreen (NVS) Transporter Assay for rat Serotonin Transporter (SERT) (AID 2283375). An outline of the steps: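 Rat forebrain membranes were incubated with test chemical for 1 hour; radioligand binding to SERT was measured by filter-based scintillation counting. Primary screen ran in duplicate at 25 uM, with actives followed up in concentration series; DMSO served as negative control.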

The target of test [12] is Estrogen receptor (Homo sapiens) (UniProt P03372). Put plainly: OT_ERa_GFPERaERE_0120: Odyssey Thera (OT) 2-hour HeLa Transcription Induction Assay for Estrogen Receptor (AID 2283382). An outline of the steps: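 Cells (human cervical HeLa) receive compound, incubate 2 hours, then are imaged for fluorescent reporter induction. Images are quantified by high content analysis, and activity is fitted as gain of signal against DMSO.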
Sequence of Estrogen receptor (Homo sapiens) (P03372 whole entry, looked up): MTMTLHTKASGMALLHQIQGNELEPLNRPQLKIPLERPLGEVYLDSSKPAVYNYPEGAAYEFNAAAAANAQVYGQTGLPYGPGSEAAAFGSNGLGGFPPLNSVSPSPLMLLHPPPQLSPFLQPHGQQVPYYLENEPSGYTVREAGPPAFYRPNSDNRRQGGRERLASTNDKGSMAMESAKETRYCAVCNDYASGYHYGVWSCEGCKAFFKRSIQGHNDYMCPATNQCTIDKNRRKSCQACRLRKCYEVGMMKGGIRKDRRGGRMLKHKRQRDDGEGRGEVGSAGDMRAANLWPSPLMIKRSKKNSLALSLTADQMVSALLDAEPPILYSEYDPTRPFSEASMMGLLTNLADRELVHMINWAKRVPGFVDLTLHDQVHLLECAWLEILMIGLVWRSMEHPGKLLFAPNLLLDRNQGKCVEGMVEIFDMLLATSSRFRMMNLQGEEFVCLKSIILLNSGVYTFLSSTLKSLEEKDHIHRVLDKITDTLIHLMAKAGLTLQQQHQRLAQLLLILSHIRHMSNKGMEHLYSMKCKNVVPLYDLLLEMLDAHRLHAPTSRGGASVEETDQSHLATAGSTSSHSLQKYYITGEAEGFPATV

The target in test [13] is Bile acid receptor (Homo sapiens) (UniProt Q96RI1). Briefly: OT_FXR_FXRSRC1_0480: Odyssey Thera (OT) 8-hour HEK293T Protein-Complementation Assay for Farnesoid X receptor/SRC-1 Co-activator (AID 2283383). An outline of the steps:
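PCA, HEK293T, 8 h compound exposure; FXR–SRC-1 binding reconstitutes split reporter; fluorescence intensity; positive-direction fit vs DMSO.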

Test [14] has the same target. Put plainly: OT_FXR_FXRSRC1_1440: Odyssey Thera (OT) 24-hour HEK293T Protein-Complementation Assay for Farnesoid X receptor/SRC-1 Co-activator (AID 2283384). In a few lines: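 Measures ligand-driven FXR–SRC-1 co-activator recruitment in HEK293T via fragment complementation, fluorescence intensity at 24 h. DMSO served as negative control and baseline for gain-of-signal fitting.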

Test [15] has as its target Peroxisome proliferator-activated receptor gamma (Homo sapiens) (UniProt P37231). Briefly: OT_PPARg_PPARgSRC1_1440: Odyssey Thera (OT) 24-hour Protein-Complementation Assay for Peroxisome Proliferator-activated Receptor Gamma/ SRC-1 Co-activator (AID 2283388). In a few lines: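 HEK293T cells transiently transfected with PPARg and SRC-1 fused via (Gly4Ser)2 linker to split Venus YFP fragments (IFP1/IFP2) were dosed 24 h; fixed, Draq5-stained, imaged at 488/635 nm; nuclear/cytoplasmic fluorescence ratio scored versus DMSO baseline, gain-of-signal.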

For test [16], the system named is rat Norepinephrine Transporter (NET), gene 83511. Briefly: NVS_TR_rNET: NovaScreen (NVS) Transporter Assay for rat Norepinephrine Transporter (NET) (AID 2283373). An outline of the steps: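 Competitive radioligand displacement at the rat NET using forebrain membrane preparations, 1 h incubation, filter-based scintillation readout. Primary testing in duplicate at a single 25 uM concentration; confirmed actives retested across concentrations.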

Records with an inconclusive call do not appear. The source holds several records for some structures; these can differ, active in one and inactive in another. The source made the active and inactive calls. The calls were made as follows, unless noted: active = hit-call score of the fitted dose curve at least 0.9, where 1 is the maximum; inconclusive = response in the unintended direction; inactive = score below 0.9.

For orientation: AC50 means the midpoint of the concentration-response curve, whichever way the signal moves.

Sequence of Peroxisome proliferator-activated receptor gamma (Homo sapiens) (P37231 whole entry, looked up, the tested form may be a part): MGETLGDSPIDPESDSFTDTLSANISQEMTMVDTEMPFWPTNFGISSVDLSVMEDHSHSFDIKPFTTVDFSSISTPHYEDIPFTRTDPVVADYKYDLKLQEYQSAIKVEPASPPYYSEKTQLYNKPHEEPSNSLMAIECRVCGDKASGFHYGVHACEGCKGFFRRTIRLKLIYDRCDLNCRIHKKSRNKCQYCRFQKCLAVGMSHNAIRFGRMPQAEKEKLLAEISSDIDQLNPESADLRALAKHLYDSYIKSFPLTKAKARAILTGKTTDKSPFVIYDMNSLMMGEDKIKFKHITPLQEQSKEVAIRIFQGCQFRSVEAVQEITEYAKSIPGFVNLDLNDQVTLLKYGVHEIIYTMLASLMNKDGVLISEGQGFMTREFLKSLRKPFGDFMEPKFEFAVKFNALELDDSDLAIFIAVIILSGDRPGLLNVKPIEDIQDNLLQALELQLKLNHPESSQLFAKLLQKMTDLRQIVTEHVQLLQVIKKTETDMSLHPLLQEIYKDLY
Sequence of Bile acid receptor (Homo sapiens) (Q96RI1 whole entry, looked up): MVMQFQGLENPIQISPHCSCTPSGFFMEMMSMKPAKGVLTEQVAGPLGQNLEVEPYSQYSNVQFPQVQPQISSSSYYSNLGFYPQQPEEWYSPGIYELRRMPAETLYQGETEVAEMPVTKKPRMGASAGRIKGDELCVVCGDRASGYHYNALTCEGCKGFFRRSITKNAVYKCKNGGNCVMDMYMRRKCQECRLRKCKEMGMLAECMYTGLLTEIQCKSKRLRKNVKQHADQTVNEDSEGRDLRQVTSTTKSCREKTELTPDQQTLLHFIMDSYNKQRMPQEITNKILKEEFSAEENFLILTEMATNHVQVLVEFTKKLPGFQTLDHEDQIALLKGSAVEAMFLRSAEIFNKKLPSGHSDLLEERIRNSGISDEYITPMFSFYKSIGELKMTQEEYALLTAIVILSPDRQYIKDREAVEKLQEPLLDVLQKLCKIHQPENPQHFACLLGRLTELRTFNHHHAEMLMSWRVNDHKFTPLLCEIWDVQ
Sequence of mouse Estrogen Receptor alpha (Era), Esr1 (gene 13982) (P19785 whole entry, looked up): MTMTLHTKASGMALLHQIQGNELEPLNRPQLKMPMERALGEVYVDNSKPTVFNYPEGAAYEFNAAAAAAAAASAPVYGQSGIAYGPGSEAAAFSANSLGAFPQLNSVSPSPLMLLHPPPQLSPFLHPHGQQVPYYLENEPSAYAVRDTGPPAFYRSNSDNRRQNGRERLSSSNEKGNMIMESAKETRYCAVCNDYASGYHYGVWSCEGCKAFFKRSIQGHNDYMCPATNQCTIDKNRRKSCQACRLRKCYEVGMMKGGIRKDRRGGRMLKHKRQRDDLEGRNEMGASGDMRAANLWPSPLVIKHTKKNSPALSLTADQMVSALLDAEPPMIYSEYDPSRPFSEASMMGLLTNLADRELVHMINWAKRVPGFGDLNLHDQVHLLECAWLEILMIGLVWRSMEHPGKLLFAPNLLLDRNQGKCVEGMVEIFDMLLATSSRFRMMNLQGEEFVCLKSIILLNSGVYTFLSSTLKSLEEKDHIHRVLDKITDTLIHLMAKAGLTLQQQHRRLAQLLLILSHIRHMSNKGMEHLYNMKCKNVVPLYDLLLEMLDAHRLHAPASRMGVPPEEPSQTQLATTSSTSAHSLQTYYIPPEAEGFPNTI
Sequence of Estrogen receptor beta (Homo sapiens) (Q92731 whole entry, looked up, the tested form may be a part): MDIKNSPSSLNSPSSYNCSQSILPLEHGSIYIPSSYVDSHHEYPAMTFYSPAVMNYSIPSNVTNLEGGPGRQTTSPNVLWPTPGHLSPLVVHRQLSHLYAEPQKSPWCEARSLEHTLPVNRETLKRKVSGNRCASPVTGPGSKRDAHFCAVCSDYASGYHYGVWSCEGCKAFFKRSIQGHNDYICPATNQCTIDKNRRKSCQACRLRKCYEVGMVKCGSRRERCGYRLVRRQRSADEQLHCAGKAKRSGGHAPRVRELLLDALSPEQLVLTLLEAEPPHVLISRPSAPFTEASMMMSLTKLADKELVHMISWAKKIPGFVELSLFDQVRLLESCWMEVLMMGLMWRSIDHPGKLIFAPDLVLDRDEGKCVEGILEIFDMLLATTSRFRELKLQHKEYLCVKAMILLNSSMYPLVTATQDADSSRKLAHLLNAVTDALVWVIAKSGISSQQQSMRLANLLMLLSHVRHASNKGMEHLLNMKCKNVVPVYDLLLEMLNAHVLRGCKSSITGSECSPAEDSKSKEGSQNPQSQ
Sequence of rat Serotonin Transporter (SERT), Slc6a4 (gene 25553) (P31652 whole entry, looked up): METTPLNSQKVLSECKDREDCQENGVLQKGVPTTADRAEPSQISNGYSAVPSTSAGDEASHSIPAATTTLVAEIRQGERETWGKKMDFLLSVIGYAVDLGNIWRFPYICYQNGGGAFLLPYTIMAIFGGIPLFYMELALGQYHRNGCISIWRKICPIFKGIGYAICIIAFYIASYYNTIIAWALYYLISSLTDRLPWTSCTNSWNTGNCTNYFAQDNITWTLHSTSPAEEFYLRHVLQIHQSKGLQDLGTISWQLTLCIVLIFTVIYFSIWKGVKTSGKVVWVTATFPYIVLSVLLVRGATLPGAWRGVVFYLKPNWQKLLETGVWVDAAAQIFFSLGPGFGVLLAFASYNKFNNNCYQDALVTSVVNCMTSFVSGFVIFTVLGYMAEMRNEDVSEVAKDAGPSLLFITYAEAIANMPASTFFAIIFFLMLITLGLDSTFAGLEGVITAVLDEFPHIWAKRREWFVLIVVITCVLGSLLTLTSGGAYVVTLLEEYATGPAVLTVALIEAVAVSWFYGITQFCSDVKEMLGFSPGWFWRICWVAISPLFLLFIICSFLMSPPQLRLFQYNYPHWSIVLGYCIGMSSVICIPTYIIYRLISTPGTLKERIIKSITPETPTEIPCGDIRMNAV

Regarding `CCCC(CCC)C(=O)O`, the outcome in [1], in [2], in [3], in test [4] and in test [5] was inactive. Moreover, the AC50 in test [3] was 90.4 µM (active).
As to `CC[C@H](C)C(=O)O[C@H]1C[C@H](O)C=C2C=C[C@H](C)[C@H](CC[C@@H](O)C[C@@H](O)CC(=O)O)[C@H]21`, the result in test [6], in test [7], in test [2], in test [3], in [4] and in test [5] was inactive. Also, the figures for the concentration at half-maximal activity (AC50) in [8], in test [9] and in [10] were 5.33 µM (active), 1.06 µM (active) and 5.55 µM (active), respectively.
On to `CCCCCCCCCC`, for which the call in test [6], in [11], in test [7], in test [2], in test [12] and in test [13] was inactive. The result in [14], in test [3], in [4], in test [5] and in test [15] was inactive.
Regarding `Cc1ccc(S(=O)(=O)NC(=O)NN2CCCCCC2)cc1`, the call in [11], in test [7], in test [2], in [3], in test [4] and in [5] was inactive.
Consider `O=c1[nH]cnc2c1ncn2[C@H]1CC[C@@H](CO)O1`, for which the result in test [16], in test [2], in test [3], in test [4] and in test [5] was inactive.
With `CC(C)CCCCCCOC(=O)C1CCCCC1C(=O)OCCCCCCC(C)C` (configuration not stated), the molecule was classed as inactive in test [1], in test [7], in test [2], in test [13], in test [3] and in test [4]. For the same molecule, in test [5], the call was inactive.
`OC[C@H]1O[C@@H]2O[C@H]3[C@H](O)[C@@H](O)[C@@H](O[C@H]4[C@H](O)[C@@H](O)[C@@H](O[C@H]5[C@H](O)[C@@H](O)[C@@H](O[C@H]6[C@H](O)[C@@H](O)[C@@H](O[C@H]7[C@H](O)[C@@H](O)[C@@H](O[C@H]1[C@H](O)[C@H]2O)O[C@@H]7CO)O[C@@H]6CO)O[C@@H]5CO)O[C@@H]4CO)O[C@@H]3CO`: in [1], the AC50 is 10.3 µM (active). The outcome in [7], in test [2], in test [12], in test [3], in [4] and in [5] was inactive.
As for `CC(C)c1nnc2ccc(-c3ocnc3-c3cc(F)ccc3F)cn12`, the molecule was called inactive in test [6], in test [7], in test [2], in test [13], in test [14] and in test [3]. Besides, the molecule was classed as inactive in test [4], in test [5], in [8], in test [9] and in test [10].
In the case of `CCOC(N)=O`, the result in test [1], in test [2], in [12], in [3] and in test [4] was inactive.

(Values after PubChem BioAssay (EPA / NIEHS).)
